Screening results from PubChem BioAssay.
Sampled rows, rich in hits. Any-hit rate of the full collection: about 9%.
BAZ2B block = qHTS Assay for Inhibitors of BAZ2B. actives 4.4% (n = 360,000). Bromodomain adjacent to zinc finger domain protein 2B (Homo sapiens), Q9UIF8. Potency, µM (doses to about 114 µM), for inactives: at the highest dose activity change, negative = inhibition, most hits filed as inhibitors. AlphaScreen BAZ2B-H3K14Ac peptide displacement; note: % is set by controls: 0 for no effect and ±100 for the full control effect; nearly all actives have a fitted effect of over 60% in size
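Multi-concentration screen (max 110 uM) measuring displacement of acetylated histone H3 peptide from BAZ2B by AlphaScreen, using 50 nM protein, 50 nM peptide and 10 ug/mL streptavidin donor plus Ni-chelate acceptor beads.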
JMJD2A Tudor = qHTS Assay for Inhibitors of JMJD2A-Tudor Domain; AlphaScreen JMJD2A-Tudor / H3K4me3 peptide binding; Potency, µM (series often up to 114 µM), for the others: at the highest dose activity change, negative = inhibition, hits mostly inhibitors; actives 4.4% (n = 390,000); AID 504339, 2011; note: % is set by controls: 0 for no effect and ±100 for the full control effect; nearly all actives have a fitted effect of over 50% in size
PLK1 PBD block = qHTS for Inhibitors of PLK1-PDB (polo-like kinase 1 - polo-box domain): Primary Screen; Serine/threonine-protein kinase PLK1 (Homo sapiens), P53350; Potency, µM, without a hit: max response, negative = inhibition, hits mostly inhibitors; Plk1 PBD binding of FITC phosphopeptide, fluorescence polarization; AID 720504, 2013; actives 2.8% (n = 360,000); note: series mostly up to about 57 µM; % is set by controls: 0 for no effect and ±100 for the full control effect; nearly all actives have a fitted effect of over 65% in size
HP1b chromo inh = HTS for Inhibitors of HP1-beta Chromodomain Interactions with Methylated Histone Tails | AID 540317, 2011 | AlphaScreen HP1-beta / biotin-H3K9me3 peptide binding | actives 0.56% (n = 390,000) | Potency, µM (top dose mostly 114 µM), for inactives: top-dose activity change, negative = inhibition, most hits filed as inhibitors; note: nearly all actives have a fitted effect of over 70% in size
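Compound inhibition of the preformed complex between 50 nM HP1-beta and 50 nM biotinylated H3K9me3 peptide was read by AlphaScreen. Buffer was PBS pH 7.4 with 0.01% Tween-20. Incubations ran 30 min at room temperature, with 10 ug/mL donor/acceptor beads.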
12-LOX inh = Primary qHTS assay for inhibitors of human arachidonate 12S-lipoxygenase (ALOX12): Round 2 | AID 1671190, 2021 | Potency, µM (series often up to 108 µM), without a hit: top-dose activity change, negative = inhibition, most hits filed as inhibitors | purified 12hLO, xylenol orange hydroperoxide absorbance | Polyunsaturated fatty acid lipoxygenase ALOX12 (Homo sapiens), P18054 | actives 1.1% (n = 580,000); note: % is set by controls: 0 for no effect and ±100 for the full control effect
Target sequence (P18054 whole entry, looked up): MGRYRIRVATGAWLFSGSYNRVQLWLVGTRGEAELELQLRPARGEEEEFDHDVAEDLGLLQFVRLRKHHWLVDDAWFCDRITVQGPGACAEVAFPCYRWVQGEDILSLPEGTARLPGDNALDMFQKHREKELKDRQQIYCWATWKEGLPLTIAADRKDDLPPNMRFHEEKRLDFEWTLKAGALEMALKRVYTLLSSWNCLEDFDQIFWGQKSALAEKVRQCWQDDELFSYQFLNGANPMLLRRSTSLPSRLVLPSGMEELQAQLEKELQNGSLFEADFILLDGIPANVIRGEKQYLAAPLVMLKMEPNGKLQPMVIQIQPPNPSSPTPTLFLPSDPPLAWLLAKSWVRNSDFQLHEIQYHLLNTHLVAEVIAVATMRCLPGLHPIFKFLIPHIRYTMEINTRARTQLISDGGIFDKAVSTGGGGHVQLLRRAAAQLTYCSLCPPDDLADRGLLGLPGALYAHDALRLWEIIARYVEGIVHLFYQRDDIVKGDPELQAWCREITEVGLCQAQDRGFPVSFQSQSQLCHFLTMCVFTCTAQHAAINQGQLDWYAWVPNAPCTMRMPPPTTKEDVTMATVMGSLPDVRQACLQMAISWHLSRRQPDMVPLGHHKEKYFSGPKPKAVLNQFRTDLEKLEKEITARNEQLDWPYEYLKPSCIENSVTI
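Purified human 12hLO (150 nM final) in 25 mM Hepes, 0.01% Triton X-100, pH 7.0 was preincubated 15 min at room temperature with compound. Then 40 uM arachidonic acid was added, 30 min. Hydroperoxide was read by Fe-XO absorbance ratio 573/405 nm.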
G9a block = qHTS Assay for Inhibitors of Histone Lysine Methyltransferase G9a. Potency, µM (doses to about 102 µM), for the others: at the highest dose activity, negative = inhibition, hits mostly inhibitors. G9a H3K9 monomethylation, AlphaScreen, 2 h. AID 504332, 2011. actives 8.8% (n = 350,000); note: % is set by controls: 0 for no effect and ±100 for the full control effect; nearly all actives have a fitted effect of over 75% in size
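Compounds were preincubated with 20 nM G9a for 15 min, after which biotinylated H3K9 peptide (500 nM) and SAM (20 uM) started a 2 h room-temperature reaction. Monomethylated product was quantified by antibody-based AlphaScreen chemiluminescence.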
* hit, by the source's call; ? = inconclusive; · = no result given; [ ] = remark or other dose. Calls come from the whole dose curve; as a rule, active = well fitted curve in the direction sought with a large enough effect; inconclusive = small, poorly fitted or top-dose-only effect, or another doubt; inactive = no such curve, though single readings can be large; an effect the other way counts as inactive or inconclusive. Potency is the fitted concentration of half-maximal effect.

SMILES	BAZ2B block	JMJD2A Tudor	PLK1 PBD block	HP1b chromo inh	12-LOX inh	G9a block
Cn1ccc2c([N+](=O)[O-])cccc2c1=O	-16%	-25%	30µM*	-8%	-7%	-25%
O=[N+]([O-])c1cc(Cl)c2cccnc2c1O	18µM*	20µM*	-3%	?	?	35µM*
COc1ccc(NC(=O)c2cc(-c3ccccc3)nc3c2c(C)nn3-c2ccccc2)c(OC)c1	1%	-16%	-3%	17%	-15%	-3%[59 µM]
CS(=O)(=O)N(CCC#N)Cc1ccco1	-5%	-15%	-15%	5%	-5%	18%[59 µM]
CC(=O)Nc1ccc(NS(=O)(=O)c2ccc(Cl)c(C(=O)O)c2)cc1	3%	-6%	1%	23%	-16%	-25%[12.7 µM]
CCS(=O)(=O)n1nc(-c2ccco2)nc1SC	21%	28µM*	9.5µM*	?	0%	?
Cc1ccc(NC(=O)c2cccc(NC(=O)/C=C/c3ccco3)c2)cc1C	-37%	-33%	-9%	-25%	40µM*	?
COc1cccc(N2CCN(CC(=O)Nc3nnc(-c4ccccc4)s3)CC2)c1	?	89µM*	-2%	-20%	0%	-6%[59 µM]
O=c1oc2cc(O)ccc2cc1-c1nc2c(s1)CCc1ccccc1-2	32%	52%	3.8µM*	77%	?	55%[59 µM]
CC(C)Cn1cc(NC(=O)N2CCN(c3cccc(C(F)(F)F)c3)CC2)c2ccccc2c1=O	3%[57.1 µM]	-21%	·	13%	-23%	-32%[59 µM]
O=C(NCc1n[nH]c(=S)n1-c1cccc(C(F)(F)F)c1)c1ccc(S(=O)(=O)N2CCCC2)cc1	15%	-32%	-20%	34%	?	13µM*
COc1ccc2cc(C(C)C(=O)NCc3ccccc3)ccc2c1 (stereo not drawn)	·	·	·	·	-22%	·
COc1cc(/C=C/C(=O)O)ccc1O	·	-9%	-5%	28%	13%	-39%[2.33 µM]
Cc1cc(C)cc(-n2c(C)cc(/C=N/NC(=O)CN(c3c(C)cccc3C)S(C)(=O)=O)c2C)c1	?	-33%	-5%	2%	-8%	18%[59 µM]
Oc1ccc(Cl)cc1C=NN1CCCCCC1	·	56µM*	-10%	-18%	-24%	·
CC(=O)NC1(C)CCN(Cc2cnc(-c3ccccc3OCc3ccccc3)s2)CC1	·	·	·	·	8.9µM*	·
Cc1ccc2cc(CN(C(=O)c3ccco3)c3ccccc3)c(=O)[nH]c2c1	3%	-11%	-18%	17%	0%	?
CCOC(=O)c1c(O)c(O)c(C(=O)OCC)n1-c1ccccc1	-29%	35µM*	-28%	-17%	?	8.9µM*
COc1ccc(-c2nnc3ccc(NC4CCCCC4)nn23)nc1	·	·	·	·	-2%[176 µM]	·
O=C1CSC(=Nc2cccc(C(=O)O)c2)N1	1%	-14%	8%	11%	-7%	·
O=c1oc2ccccc2c(O)c1Cc1cc(Cl)c2cccnc2c1O	32µM*	-36%	?	25%	1%	·
Cc1sc(NC(=O)CS(=O)(=O)c2ccccc2)c(C#N)c1C	-29%	-16%	-9%	27%	-19%	?
COc1ccc(-c2cc(C)nc3c(-c4ccc(OC)c(OC)c4)c(C)nn23)cc1	20µM*	28µM*	·	-20%	-17%	14µM*
CCc1nc2ccc(Cc3ccc4nc(CC)[nH]c4c3)cc2[nH]1	-14%	-10%	2%	45%	9%	45µM*
CN(CC(=O)Nc1ccc(F)cc1)c1ccc(S(=O)(=O)N2CCCCC2)cc1[N+](=O)[O-]	?	?	1%	-19%	-23%	-12%[59 µM]
CCN1CCc2c(C#N)c(N3CCOCC3)nc(N3CCOCC3)c2C1	13%	13%	-4%	50%	26%	27%[12.7 µM]
